A selection: hits, their analogues and other compounds. The true share with any hit is near 3.5%.
TEAD-YAP block: TEAD-YAP interaction inhibition. 640,000 compounds, 1.4% hits. inhibition, % at 9.12 µM. HEK-TIYL cells, TEAD-Gal4/YAP UAS-luciferase luminescence; in the data active means inhibition above about 32%
FBW7 act: human FBW7 E3 ligase activation, primary screen; Q969H0; AlphaScreen FBW7–phospho-cyclin E peptide binding, activator screen; normalized activity (activation), % at 26.1 µM; 650,000 compounds, 0.13% hits; in the data active means normalized activity above about 1.9%;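 further: purified mutant Fbw7 with reduced substrate affinity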
GPR151 activ: activators of human GPR151; PathHunter beta-arrestin GPR151 cells, luminescence; 650,000 compounds, 1% hits; activation, % at 11.2 µM; Q8TDV0; in the data active means activation above about 4.9%
MITF inh: blocks human microphthalmia-associated transcription factor; 650,000 compounds, 0.91% hits; AlphaScreen MITF homodimerization, bead proximity signal; inhibition, % at 2.6 µM; AID 1259374; O75030; in the data active means inhibition above about 50%
Target sequence (O75030 whole entry, looked up): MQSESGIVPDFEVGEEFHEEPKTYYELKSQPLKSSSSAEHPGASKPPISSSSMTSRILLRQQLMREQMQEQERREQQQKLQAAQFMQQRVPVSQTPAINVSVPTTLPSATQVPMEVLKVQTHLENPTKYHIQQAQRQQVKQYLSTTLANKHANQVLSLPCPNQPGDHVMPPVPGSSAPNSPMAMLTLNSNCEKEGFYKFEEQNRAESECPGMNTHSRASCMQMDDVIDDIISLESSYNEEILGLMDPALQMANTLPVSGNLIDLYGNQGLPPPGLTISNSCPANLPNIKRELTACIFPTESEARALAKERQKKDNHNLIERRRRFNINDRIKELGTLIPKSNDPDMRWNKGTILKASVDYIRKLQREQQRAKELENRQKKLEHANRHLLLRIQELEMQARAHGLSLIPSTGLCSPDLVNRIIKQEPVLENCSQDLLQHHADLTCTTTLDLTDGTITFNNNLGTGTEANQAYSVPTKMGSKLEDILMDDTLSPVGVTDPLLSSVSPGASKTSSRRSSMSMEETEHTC
GPR151 confirm: human GPR151 activation, confirmation screen; shares compounds with GPR151 activ; GPR151 PathHunter beta-arrestin cells, luminescence, 90 min; % of EA-reagent control over plate median; activation, % at 11.2 µM; 6,700 tested, under 10 active; AID 1508609;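 active means mean percent activation across replicates above the confirmation screen cutoff of 4.91%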
GPR119 ag: counter-screen for GPR151 activators: effect on human GPR119; shares compounds with GPR151 activ; GPR119 PathHunter beta-arrestin cells, luminescence, 90 min; 0 = compound-well median, 100 = enzyme-acceptor control; activation, % at 11.2 µM; 6,700 compounds, 0.3% hits; AID 1508611;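 active means mean percent activation in the counterscreen above 29.09%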;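 further: counterscreen on off-target GPR119 to flag nonselective hits from the GPR151 activator screen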
Of the large screens only hits and unclear results are named; the others gave an inactive call (follow-up assays come after a bar, where shown); ! = not active in a repeat.

CCOc1cc(CN2CCc3nnc(C(NS(C)(=O)=O)C(C)C)n3CC2)ccc1O (configuration not stated)	GPR151 activ 8.1 | GPR151 confirm inactive | GPR119 ag inactive
O=C(Nc1ccc(S(=O)(=O)Nc2ncccn2)cc1)C(c1ccccc1)c1ccccc1	GPR151 activ 7.1 | GPR151 confirm inactive | GPR119 ag inactive
CC(=O)c1cc(C)ccc1OC(=O)c1ccc(C(F)(F)F)cc1	none
O=C(CNC(=O)c1ccco1)N/N=C/c1c2ccccc2cc2ccccc12	none
COCCN1C=C(C(=O)OC)C(c2cccc(OC)c2OC(C)C)C(C(=O)OC)=C1	GPR151 activ 10.9 | GPR151 confirm inactive | GPR119 ag inactive
Cc1c(C(=O)N2CCN(c3ccccc3Cl)CC2)nnn1-c1nc2c(s1)CCCC2	GPR151 activ 9.4 | GPR151 confirm inactive | GPR119 ag inactive
O=C(Nc1ccccc1NC(=O)c1ccccn1)Nc1c(F)cccc1F	none
COc1ccc(-n2c(C)c(C(=O)O)c3cc(OC)c4ccccc4c32)cc1	GPR151 activ 4.9 | GPR151 confirm inactive | GPR119 ag inactive
C=CCNC(=O)c1cc(I)ccc1NC(=O)c1ccc(F)cc1	GPR151 activ 11 | GPR151 confirm inactive | GPR119 ag inactive
CCCONC(=O)Nc1ccc(Br)cc1	none
CCOC(=O)c1ccc(N=c2oc3ccc4ccccc4c3cc2C(N)=O)cc1	none
O=C(NCCCN1CCCC1)c1cc2c(s1)-c1ccccc1SC2	GPR151 activ 6.0 | GPR151 confirm inactive | GPR119 ag inactive
CCOC(=O)CSc1nc2c(c(=O)n1Cc1ccccc1)C1(CCCC1)Cc1ccccc1-2	GPR151 activ 7.5 | GPR151 confirm inactive | GPR119 ag inactive
COc1ccc(C)cc1NC(=O)C(Sc1nnc(-c2cccnc2)n1N)c1ccccc1 (configuration not stated)	none
Cc1cc(OCC(=O)NCc2cccnc2)ccc1[N+](=O)[O-]	GPR151 activ 5.2 | GPR151 confirm inactive | GPR119 ag inactive
CC(=O)Nc1ccc(S(=O)(=O)NCCNC(=O)c2ccccc2F)cc1	GPR151 activ 6.3 | GPR151 confirm inactive | GPR119 ag inactive
O=S(=O)(c1ccc(F)c(Cl)c1)N1CCCC(N2CCOCC2)C1 (configuration not stated)	GPR151 activ 12.1 | GPR151 confirm inactive | GPR119 ag inactive
N#CC1=C(N)N(c2ccccc2)C2=C(C(=O)CCC2)C1c1cccnc1 (configuration not stated)	none
O=C(NCc1cccnc1)c1ccnc(Nc2nccc3ccccc23)c1	none
COc1ccc(-c2c(C#N)c(N)nc3sc(C(N)=O)c(N)c23)cc1OC	none
COc1ccc(C2/C(=C(/O)c3ccc(C)cc3)C(=O)C(=O)N2CCCC(=O)O)c(OC)c1 (configuration not stated)	GPR151 activ 7.8 | GPR151 confirm inactive | GPR119 ag inactive
CC1CCCC(C)N1C(=O)Cn1c(C(F)(F)F)nc2ccccc21 (configuration not stated)	GPR151 activ 12.3 | GPR151 confirm inactive | GPR119 ag inactive
Clc1ccccc1-c1nc(N2CCCC2)c2ccccc2n1	none
N#Cc1c(-c2ccccc2)cc(-c2cccc([N+](=O)[O-])c2)c(C#N)c1N	GPR151 activ 5.9 | GPR151 confirm inactive | GPR119 ag inactive
C#CC(C)(C)OC(=O)CCCC(=O)Nc1nc2ccccc2s1	none
O=C(N/N=C/c1cc(Cl)cc([N+](=O)[O-])c1O)c1ccccc1O	GPR151 activ 5.1 | GPR151 confirm inactive | GPR119 ag inactive
COc1cc(/C=C/C(=O)NCc2ccccn2)cc(OC)c1OC	none
COc1ccc(/C(C)=N/NC(=O)c2ccccc2[N+](=O)[O-])c(OC)c1	none
CCCCOc1ccc(-c2nn(-c3ccccc3)cc2/C=c2\sc3nc(=O)c(C)nn3c2=O)cc1C	none
COc1ccc(Cl)cc1NC(=O)c1sc2ncnc(N(C)c3ccccc3)c2c1C	none
CC(=O)c1ccc(NC(=O)c2ccc(S(=O)(=O)N3CCCC3)cc2)cc1	GPR151 activ 5.0 | GPR151 confirm inactive | GPR119 ag inactive
COc1ccc(S(=O)(=O)Nc2ccc(Br)c3cccnc23)cc1OC	none
COc1ccc2c(c1)c(CC(=O)NC1CCCCCCC1)c(C)n2C(=O)c1ccc(Cl)cc1	none
CCOC(=O)c1c(-c2ccc(C)cc2)csc1NC(=O)CN1CCOCC1	none
CC(C)C1=NOC(C(=O)N2CCC(CO)(Cc3cccc(C(F)(F)F)c3)CC2)C1 (configuration not stated)	GPR151 activ 5.2 | GPR151 confirm inactive | GPR119 ag inactive
CC(=O)Nc1c(C(=O)c2ccc(Oc3ccccc3)cc2)oc2ccccc12	GPR151 activ 7.4 | GPR151 confirm inactive | GPR119 ag inactive
O=C(N=Nc1c(O)n(CO)c2ccccc12)c1ccncc1	GPR151 activ 4.9 | GPR151 confirm inactive | GPR119 ag inactive
C=CCN(CC(=O)O)S(=O)(=O)c1ccc(C)c(C)c1	GPR151 activ 6.6 | GPR151 confirm inactive | GPR119 ag inactive
O=C(N/N=C/c1ccccc1O)c1cc(-c2ccc(Br)cc2)n[nH]1	GPR151 activ 5.5 | GPR151 confirm inactive | GPR119 ag inactive
C=CCOc1ccc(C2/C(=C(/O)c3ccc(OCC)c(C)c3)C(=O)C(=O)N2Cc2cccnc2)cc1 (configuration not stated)	GPR151 activ 6.6 | GPR151 confirm inactive | GPR119 ag inactive
CC(C)c1nc2cccnc2n1C1CCN(C(=O)c2n[nH]c3c2CCC3)CC1	GPR151 activ 10.5 | GPR151 confirm inactive | GPR119 ag inactive
Cc1cc(NS(=O)(=O)c2ccc(F)cc2C)ccc1N1CCCC1=O	none
Cc1ccccc1S(=O)(=O)Cc1ccc(C(=O)NC2CCCCC2)o1	GPR151 activ 7.1 | GPR151 confirm inactive | GPR119 ag inactive
N#C/C(=C\c1cccc(Cl)c1)C(=O)NCc1ccccc1	none
CN1CCN(CCCOc2ncc(Nc3ncc(-c4ccc(C(F)(F)F)c(F)c4)nc3C(N)=O)cn2)CC1	GPR151 activ 6.9 (no result: TEAD-YAP block, FBW7 act, MITF inh) | GPR151 confirm inactive | GPR119 ag inactive
Cc1ccc(C(=O)n2nc(-c3ccco3)nc2N)cc1	none
CCSc1nc2sccn2c(=O)c1C(=O)Nc1cc(C(C)(C)C)nn1C	GPR151 activ 5.0 | GPR151 confirm inactive | GPR119 ag inactive
CCOC(=O)c1c(NC(=O)c2ccccc2F)sc(C(=O)Nc2ccc(OC)cc2OC)c1C	none
CC1=C(c2ccc(C)cc2)S(=O)(=O)N=C1Nc1ccc(Br)cc1F	GPR151 activ 8.7 | GPR151 confirm inactive | GPR119 ag inactive
CC(=O)COc1ccc2c(C(F)(F)F)cc(=O)oc2c1	none
COc1ccccc1C(=O)COC(=O)C1(C)CC1(Cl)Cl (configuration not stated)	GPR151 activ 7.6 | GPR151 confirm inactive | GPR119 ag inactive
O=C(NCc1ccncc1)c1ccc2cncc(-c3cc4ccccc4o3)c2n1	none
CS(=O)(=O)N1CCC(C(=O)N2CCC(O)(c3ccccn3)CC2)CC1	GPR151 activ 11 | GPR151 confirm inactive | GPR119 ag inactive
CN(c1cccc(NS(=O)(=O)c2ccc(F)cc2)c1)S(C)(=O)=O	none
O=C(Nc1ccccc1)c1ccc(N2C(=O)C3C4C=CC(C4)C3C2=O)cc1 (configuration not stated)	GPR151 activ 5.0 | GPR151 confirm inactive | GPR119 ag inactive

High-throughput results (PubChem)
